# Paper PMC5540273 (PLoS ONE, 2017)
# What was measured:
# Conditions in all cases: concentration: 1 μM, replicates: in singlicate; n = 1
# [1] = test system: CSNK2A2
# [2] = test system: T1, CTK
# T1 construct: gene MATK
# [3] = test system: DAPK1
# [4] = test system: DAPK2
# [5] = test system: DAPK3
# [6] = test system: T2, DCAMKL1
# T2 construct: gene DCLK1
# [7] = test system: T3, DCAMKL2
# T3 construct: gene DCLK2
# [8] = test system: T4, DCAMKL3
# T4 construct: gene DCLK3
# [9] = test system: DDR1
# [10] = test system: DDR2
# [11] = test system: T5, DLK
# T5 construct: gene MAP3K12
# [12] = test system: T6, DMPK2
# T6 construct: gene CDC42BPG
# [13] = test system: DMPK
# [14] = test system: T7, DRAK1
# T7 construct: gene STK17A
# [15] = test system: T8, DRAK2
# T8 construct: gene STK17B
# [16] = test system: DYRK1A
# [17] = test system: DYRK1B
# [18] = test system: DYRK2
# [19] = test system: EGFR
# [20] = test system: EIF2AK1
# 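Further: KINOMEscan kinase panel screen.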
SMILES,%Inh [1] [%],%Inh [2] [%],%Inh [3] [%],%Inh [4] [%],%Inh [5] [%],%Inh [6] [%],%Inh [7] [%],%Inh [8] [%],%Inh [9] [%],%Inh [10] [%],%Inh [11] [%],%Inh [12] [%],%Inh [13] [%],%Inh [14] [%],%Inh [15] [%],%Inh [16] [%],%Inh [17] [%],%Inh [18] [%],%Inh [19] [%],%Inh [20] [%]
COc1cc2nccc(Nc3ccc(OCc4ccc(NC(C)=O)cc4)cc3)c2cc1OC.Cl [GW440135],0,20,0,10,1,4,0,0,0,45,27,0,0,7,0,15,1,4,18,17
CCS(=O)(=O)c1ccc(OC)c(Nc2ncc(-c3ccc(F)cc3)o2)c1.Cl [GW591947],17,0,0,0,15,9,0,6,0,4,25,13,6,10,0,12,0,17,4,5
OCCCNc1nccc(-c2c(-c3cccc(C(F)(F)F)c3)nn3cc(C(F)(F)F)ccc23)n1 [GW630813],27,0,0,0,3,40,0,0,15,40,37,39,0,0,0,26,0,0,26,0
Nc1n[nH]c2nnc(-c3ccccc3)c(-c3ccccc3)c12 [GW554060],0,0,0,0,19,1,0,0,28,22,25,0,0,0,0,23,0,20,36,0
O=C(NCCNc1ccnc(Nc2ccc(F)cc2)n1)Nc1ccc2c(c1)OCO2 [GSK1379882],16,0,19,8,26,0,0,0,0,18,5,11,0,10,0,7,0,23,0,0
Cc1cccc(-c2cc(-c3c[nH]nc3-c3ccccn3)ccn2)c1 [GW679395],8,0,6,0,16,14,0,13,36,8,13,1,0,0,0,24,0,0,31,0
O=C(Nc1ccc2c(c1)OCO2)NC1CCN(c2ccnc(NCc3ccc(F)cc3)n2)CC1 [GSK1379859],22,0,22,0,0,14,0,18,9,0,22,16,0,6,0,7,14,5,44,10
CCn1c(-c2ccoc2)nc2cnccc21 [SB-733887],13,0,0,0,14,34,0,0,27,14,7,0,0,0,0,10,13,6,24,8
CC(C)(C)c1ccc(C(=O)Nc2cn3cc(-c4ccccc4)ccc3n2)cc1,75,0,9,0,0,33,0,21,4,28,0,0,0,0,0,0,0,37,5,0
